In the supplement of paper PMC11732987, “Enantioselective OTUD7B fragment discovery through chemoproteomics screening and high-throughput optimisation” (Communications Chemistry, 2025):

Legend:
Test in all cases: log2 ratio of Biotin-Ahx-Ub-VS probe labelling (fragment/DMSO); higher = less target engagement (more negative = stronger competition), active = hit call of the paper (q ≤ 0.05, log2 ratio ≤ -1)
Conditions in all cases: compound concentration: 200 uM; treatment time: 3 h
USP9X = USP9X (UniProt Q93008)
Outline: (§1)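 In triplicate, 495 µg of HEK293T lysate per sample was incubated with fragment at 200 µM or vehicle for 3 h. Biotin-Ahx-Ub-VS was then added to 0.5 µM final for 1 h, and labelled DUBs were captured with NeutrAvidin, digested with LysC and trypsin, and measured by diaPASEF LC-MS/MS. Data are average log2 fragment/vehicle ratios by unpaired t-test from global-median-normalised Spectronaut label-free quantities, restricted to proteins with ≥2 unique peptides.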

UniProt O00487 = target: UniProt O00487
Outline: as §1

UniProt O00507 = target: UniProt O00507
Outline: as §1

UniProt P51784 = target: UniProt P51784
Outline: as §1

UniProt Q5T2D3 = target: T1, UniProt Q5T2D3
T1 sequence (whole entry): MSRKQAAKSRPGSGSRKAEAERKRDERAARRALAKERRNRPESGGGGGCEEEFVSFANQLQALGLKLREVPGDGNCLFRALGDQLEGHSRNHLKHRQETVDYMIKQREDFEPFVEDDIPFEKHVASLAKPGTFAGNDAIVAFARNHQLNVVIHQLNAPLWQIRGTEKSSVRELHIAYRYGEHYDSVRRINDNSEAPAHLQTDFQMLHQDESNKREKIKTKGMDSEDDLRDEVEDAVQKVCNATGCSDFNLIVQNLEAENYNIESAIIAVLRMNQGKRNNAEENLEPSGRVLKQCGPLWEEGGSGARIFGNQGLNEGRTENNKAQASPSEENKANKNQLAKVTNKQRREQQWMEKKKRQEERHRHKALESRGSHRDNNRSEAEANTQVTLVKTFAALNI
Outline: as §1

UniProt Q8TE49 = target: T2, UniProt Q8TE49
T2 sequence (whole entry): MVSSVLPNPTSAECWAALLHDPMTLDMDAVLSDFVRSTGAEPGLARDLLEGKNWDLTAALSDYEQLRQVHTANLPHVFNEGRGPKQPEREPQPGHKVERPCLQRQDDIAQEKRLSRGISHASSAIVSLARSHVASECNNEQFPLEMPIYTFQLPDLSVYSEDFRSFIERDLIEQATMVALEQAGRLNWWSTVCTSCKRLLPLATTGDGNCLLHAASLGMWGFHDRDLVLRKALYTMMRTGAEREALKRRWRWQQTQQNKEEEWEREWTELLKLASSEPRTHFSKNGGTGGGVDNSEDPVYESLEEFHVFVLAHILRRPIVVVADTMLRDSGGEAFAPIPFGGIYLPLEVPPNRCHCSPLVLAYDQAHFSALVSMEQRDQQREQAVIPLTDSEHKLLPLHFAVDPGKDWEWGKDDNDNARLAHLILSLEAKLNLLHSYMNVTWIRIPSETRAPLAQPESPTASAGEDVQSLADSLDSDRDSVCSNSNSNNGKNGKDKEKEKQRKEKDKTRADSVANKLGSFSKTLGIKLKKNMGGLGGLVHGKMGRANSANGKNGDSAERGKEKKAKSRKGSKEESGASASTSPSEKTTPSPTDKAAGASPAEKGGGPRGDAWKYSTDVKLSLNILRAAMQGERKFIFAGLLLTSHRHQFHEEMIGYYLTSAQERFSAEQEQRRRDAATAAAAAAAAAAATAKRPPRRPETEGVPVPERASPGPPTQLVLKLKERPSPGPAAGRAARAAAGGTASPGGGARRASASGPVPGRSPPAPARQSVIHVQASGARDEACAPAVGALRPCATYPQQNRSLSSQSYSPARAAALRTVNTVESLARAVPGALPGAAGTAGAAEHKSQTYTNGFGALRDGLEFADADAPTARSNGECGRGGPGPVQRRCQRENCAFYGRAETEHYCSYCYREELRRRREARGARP
Outline: as §1

UniProt Q9P2H5 = target: T3, UniProt Q9P2H5
T3 sequence (whole entry): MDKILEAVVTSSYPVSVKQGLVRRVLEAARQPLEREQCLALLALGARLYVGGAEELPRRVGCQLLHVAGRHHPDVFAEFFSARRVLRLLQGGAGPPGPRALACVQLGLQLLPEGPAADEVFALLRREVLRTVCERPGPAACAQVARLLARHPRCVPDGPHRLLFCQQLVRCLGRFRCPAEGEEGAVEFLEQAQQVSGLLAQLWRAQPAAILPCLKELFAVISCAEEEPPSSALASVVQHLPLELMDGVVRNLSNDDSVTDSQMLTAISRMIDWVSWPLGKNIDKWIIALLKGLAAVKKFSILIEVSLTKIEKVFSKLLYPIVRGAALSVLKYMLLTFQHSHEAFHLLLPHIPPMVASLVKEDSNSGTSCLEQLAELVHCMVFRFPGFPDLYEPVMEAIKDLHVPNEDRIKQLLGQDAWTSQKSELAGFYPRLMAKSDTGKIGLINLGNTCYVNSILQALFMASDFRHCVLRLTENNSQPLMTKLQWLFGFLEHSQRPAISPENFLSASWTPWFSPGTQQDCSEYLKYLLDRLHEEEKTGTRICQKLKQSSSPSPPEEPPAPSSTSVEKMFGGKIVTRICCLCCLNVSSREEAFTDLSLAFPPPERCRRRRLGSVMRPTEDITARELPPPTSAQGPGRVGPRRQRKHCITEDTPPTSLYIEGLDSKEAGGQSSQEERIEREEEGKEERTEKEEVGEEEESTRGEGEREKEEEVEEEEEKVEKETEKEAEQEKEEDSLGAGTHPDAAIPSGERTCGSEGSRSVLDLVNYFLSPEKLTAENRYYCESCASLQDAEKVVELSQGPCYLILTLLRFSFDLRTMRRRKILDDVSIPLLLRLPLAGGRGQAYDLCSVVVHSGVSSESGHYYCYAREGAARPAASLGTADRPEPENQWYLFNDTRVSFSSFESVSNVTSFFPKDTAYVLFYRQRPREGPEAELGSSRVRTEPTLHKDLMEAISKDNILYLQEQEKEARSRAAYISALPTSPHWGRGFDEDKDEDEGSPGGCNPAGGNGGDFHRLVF
Outline: as §1

UniProt Q9UGI0 = target: T4, UniProt Q9UGI0
T4 sequence (whole entry): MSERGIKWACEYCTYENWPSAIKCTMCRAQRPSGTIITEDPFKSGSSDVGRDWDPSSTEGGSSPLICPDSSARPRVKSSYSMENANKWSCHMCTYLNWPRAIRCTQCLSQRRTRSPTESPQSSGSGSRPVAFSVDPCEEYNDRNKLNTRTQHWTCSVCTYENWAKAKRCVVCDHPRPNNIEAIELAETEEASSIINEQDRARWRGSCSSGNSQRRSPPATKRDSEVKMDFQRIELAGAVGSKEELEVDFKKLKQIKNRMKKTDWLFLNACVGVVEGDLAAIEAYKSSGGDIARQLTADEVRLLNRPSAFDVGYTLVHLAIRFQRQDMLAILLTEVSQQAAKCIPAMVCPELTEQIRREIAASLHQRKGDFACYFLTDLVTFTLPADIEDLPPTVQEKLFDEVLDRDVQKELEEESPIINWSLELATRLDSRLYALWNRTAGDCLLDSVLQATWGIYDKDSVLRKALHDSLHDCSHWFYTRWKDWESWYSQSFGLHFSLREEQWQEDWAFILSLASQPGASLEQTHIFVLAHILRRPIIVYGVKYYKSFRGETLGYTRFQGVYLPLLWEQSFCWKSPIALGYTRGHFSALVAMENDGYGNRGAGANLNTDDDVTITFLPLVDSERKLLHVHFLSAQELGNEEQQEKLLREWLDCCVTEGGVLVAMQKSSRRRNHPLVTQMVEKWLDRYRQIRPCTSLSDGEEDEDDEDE
Outline: as §1

YOD1 = target: T5, YOD1 (UniProt Q5VVQ6)
T5 sequence (whole entry): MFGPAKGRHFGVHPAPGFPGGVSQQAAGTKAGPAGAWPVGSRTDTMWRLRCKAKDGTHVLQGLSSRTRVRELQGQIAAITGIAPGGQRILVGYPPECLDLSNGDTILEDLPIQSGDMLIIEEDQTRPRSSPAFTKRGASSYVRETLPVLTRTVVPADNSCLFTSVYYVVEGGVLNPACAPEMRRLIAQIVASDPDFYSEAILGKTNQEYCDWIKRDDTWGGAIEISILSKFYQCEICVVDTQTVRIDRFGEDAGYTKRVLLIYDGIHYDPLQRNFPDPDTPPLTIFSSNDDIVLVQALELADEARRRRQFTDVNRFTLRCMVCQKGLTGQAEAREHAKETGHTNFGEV
Outline: as §1

Measured: log2 ratio of Biotin-Ahx-Ub-VS probe labelling

Sequence of UniProt O00507 (O00507 whole entry): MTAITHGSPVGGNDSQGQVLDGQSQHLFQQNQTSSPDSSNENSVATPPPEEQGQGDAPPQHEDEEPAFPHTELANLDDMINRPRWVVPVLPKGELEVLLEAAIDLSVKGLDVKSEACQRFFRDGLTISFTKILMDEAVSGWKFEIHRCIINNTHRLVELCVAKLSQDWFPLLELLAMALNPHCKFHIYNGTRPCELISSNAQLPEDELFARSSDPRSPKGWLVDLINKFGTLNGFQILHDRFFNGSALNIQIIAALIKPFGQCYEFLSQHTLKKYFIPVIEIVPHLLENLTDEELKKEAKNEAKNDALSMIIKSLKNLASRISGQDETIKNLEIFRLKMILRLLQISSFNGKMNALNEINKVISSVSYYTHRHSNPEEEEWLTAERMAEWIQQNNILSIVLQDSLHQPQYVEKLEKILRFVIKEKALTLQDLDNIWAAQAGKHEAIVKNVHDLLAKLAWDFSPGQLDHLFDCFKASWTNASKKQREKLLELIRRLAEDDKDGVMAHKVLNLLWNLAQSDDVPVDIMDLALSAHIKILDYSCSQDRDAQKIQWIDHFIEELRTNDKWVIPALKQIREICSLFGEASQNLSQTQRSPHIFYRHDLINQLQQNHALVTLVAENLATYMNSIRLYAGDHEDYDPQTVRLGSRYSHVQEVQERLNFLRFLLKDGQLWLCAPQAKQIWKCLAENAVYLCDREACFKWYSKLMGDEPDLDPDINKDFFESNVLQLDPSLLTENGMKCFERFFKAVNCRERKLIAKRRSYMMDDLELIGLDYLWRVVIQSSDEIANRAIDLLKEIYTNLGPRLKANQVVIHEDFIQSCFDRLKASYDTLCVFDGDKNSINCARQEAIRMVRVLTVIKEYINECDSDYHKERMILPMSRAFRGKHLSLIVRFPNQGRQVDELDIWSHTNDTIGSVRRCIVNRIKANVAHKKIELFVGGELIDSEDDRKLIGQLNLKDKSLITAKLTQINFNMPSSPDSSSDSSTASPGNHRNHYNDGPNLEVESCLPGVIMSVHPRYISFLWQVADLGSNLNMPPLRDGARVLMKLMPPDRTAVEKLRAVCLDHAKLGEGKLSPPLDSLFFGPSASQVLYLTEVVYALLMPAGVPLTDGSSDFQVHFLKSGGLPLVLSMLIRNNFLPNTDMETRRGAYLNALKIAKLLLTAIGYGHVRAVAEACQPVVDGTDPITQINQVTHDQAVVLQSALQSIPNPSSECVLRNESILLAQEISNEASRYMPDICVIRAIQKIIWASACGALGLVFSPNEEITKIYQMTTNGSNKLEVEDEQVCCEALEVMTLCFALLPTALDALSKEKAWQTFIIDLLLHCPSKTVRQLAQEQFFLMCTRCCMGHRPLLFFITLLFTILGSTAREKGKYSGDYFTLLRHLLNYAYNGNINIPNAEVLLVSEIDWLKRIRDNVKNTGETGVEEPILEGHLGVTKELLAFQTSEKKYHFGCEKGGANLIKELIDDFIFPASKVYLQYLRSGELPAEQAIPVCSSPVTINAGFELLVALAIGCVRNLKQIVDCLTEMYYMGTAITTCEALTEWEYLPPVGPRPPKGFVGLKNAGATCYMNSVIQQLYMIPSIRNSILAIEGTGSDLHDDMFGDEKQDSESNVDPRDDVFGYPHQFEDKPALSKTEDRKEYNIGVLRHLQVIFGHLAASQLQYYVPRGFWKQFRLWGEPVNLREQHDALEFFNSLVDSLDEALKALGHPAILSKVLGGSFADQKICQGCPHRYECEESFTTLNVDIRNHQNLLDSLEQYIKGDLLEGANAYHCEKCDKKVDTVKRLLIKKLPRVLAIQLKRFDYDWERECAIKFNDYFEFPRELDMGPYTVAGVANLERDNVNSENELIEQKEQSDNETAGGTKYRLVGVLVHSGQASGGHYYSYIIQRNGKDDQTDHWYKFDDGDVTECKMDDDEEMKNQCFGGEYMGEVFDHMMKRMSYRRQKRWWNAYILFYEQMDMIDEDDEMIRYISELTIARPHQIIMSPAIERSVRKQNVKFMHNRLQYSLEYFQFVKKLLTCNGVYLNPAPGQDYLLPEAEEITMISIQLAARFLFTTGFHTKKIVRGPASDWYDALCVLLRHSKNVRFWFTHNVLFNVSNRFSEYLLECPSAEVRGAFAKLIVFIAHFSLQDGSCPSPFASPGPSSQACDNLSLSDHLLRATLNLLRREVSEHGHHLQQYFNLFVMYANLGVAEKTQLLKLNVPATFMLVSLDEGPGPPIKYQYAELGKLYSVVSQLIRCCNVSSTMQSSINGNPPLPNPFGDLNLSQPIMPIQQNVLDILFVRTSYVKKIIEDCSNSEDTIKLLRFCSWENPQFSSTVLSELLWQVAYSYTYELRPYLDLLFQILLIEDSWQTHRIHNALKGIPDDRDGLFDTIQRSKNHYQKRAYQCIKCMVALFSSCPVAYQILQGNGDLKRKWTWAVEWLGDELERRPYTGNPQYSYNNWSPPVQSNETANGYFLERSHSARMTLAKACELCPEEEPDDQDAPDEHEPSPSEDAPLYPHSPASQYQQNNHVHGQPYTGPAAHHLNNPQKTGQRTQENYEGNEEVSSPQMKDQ
Sequence of UniProt O00487 (O00487 whole entry): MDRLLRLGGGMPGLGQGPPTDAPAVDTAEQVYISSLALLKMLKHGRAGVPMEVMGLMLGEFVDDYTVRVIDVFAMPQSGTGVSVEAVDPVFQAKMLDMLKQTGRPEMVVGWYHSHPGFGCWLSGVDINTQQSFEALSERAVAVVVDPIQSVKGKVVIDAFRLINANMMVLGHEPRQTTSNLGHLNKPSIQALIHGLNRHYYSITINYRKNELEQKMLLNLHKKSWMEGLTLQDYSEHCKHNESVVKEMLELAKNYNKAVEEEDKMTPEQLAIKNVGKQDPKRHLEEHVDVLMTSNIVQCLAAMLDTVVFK
Sequence of UniProt P51784 (P51784 whole entry): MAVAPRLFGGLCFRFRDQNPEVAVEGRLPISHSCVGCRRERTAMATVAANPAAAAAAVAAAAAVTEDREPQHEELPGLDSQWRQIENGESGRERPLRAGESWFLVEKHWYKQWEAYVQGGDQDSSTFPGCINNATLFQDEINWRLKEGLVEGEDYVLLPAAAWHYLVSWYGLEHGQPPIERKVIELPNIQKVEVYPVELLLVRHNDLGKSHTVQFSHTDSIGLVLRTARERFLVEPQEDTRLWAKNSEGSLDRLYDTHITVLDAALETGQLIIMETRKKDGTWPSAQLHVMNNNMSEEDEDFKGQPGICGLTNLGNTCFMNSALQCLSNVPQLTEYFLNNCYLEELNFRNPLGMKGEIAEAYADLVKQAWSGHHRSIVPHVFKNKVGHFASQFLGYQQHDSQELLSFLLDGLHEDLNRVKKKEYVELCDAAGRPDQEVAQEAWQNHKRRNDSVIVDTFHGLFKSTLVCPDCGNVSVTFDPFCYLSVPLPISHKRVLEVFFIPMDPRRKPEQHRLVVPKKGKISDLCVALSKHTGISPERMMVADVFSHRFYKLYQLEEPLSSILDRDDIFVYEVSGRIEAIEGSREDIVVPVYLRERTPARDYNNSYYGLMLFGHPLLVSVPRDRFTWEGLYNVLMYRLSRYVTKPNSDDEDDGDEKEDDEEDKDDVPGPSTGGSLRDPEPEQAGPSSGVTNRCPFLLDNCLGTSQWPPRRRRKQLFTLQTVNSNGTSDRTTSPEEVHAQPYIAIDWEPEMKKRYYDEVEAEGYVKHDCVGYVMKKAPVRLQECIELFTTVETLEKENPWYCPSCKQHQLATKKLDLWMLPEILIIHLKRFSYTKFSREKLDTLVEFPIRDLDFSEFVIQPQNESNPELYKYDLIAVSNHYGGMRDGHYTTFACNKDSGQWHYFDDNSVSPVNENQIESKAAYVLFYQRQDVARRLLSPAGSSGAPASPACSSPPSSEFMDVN

CS(=O)(=O)N1CCCN(C(=O)CCl)CC1
inactive: USP9X -0.177 | UniProt O00487 0.0126 | UniProt O00507 0.0618 | UniProt P51784 -0.0587 | UniProt Q5T2D3 -0.154 | UniProt Q8TE49 -0.261 | UniProt Q9P2H5 -0.224 | UniProt Q9UGI0 -0.469 | YOD1 0.146
